Test results taken from PubChem BioAssay (NCI).
Compounds without any hit were thinned out: in the full panel of roughly 83,000, 20% have a hit.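 48-hour exposure, single concentration, 96-well plates; percent growth endpoint where 0 means no net growth. Active: below 10.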 A number with no mark means an inactive call. Calls of active or inactive are those of the source.

Columns and labels:
Experiment in all cases: NCI-60 one-dose screen, 48 h (100 = growth as untreated, 0 = no growth, -100 = all killed)
Settings in all cases: 10 µM unless noted
NCI-H23 lung = test system: NCI-H23 lung
NCI-H226 lung = test system: NCI-H226 lung
NCI-H322M lung = test system: NCI-H322M lung
HOP-62 NSCLC = test system: HOP-62 NSCLC
NCI-H460 lung = test system: NCI-H460 lung
NCI-H522 lung = test system: NCI-H522 lung
A549/ATCC NSCLC = test system: A549/ATCC NSCLC
786-0 renal = test system: 786-0 renal
MALME-3M melanoma = test system: MALME-3M melanoma
MDA-MB-231 breast = test system: MDA-MB-231 breast
RXF 393 renal = test system: RXF 393 renal
SF-268 CNS = test system: SF-268 CNS
SF-295 CNS = test system: SF-295 CNS
SF-539 CNS = test system: SF-539 CNS
UACC-257 melanoma = test system: UACC-257 melanoma
M14 melanoma = test system: M14 melanoma
HCT-15 colon = test system: HCT-15 colon
COLO 205 colon = test system: COLO 205 colon
DU-145 prostate = test system: DU-145 prostate
K-562 leukemia = test system: K-562 leukemia

SMILES	growth (NCI-H23 lung)	growth (NCI-H226 lung)	growth (NCI-H322M lung) [%]	growth (HOP-62 NSCLC)	growth (NCI-H460 lung)	growth (NCI-H522 lung)	growth (A549/ATCC NSCLC)	growth (786-0 renal)	growth (MALME-3M melanoma)	growth (MDA-MB-231 breast)	growth (RXF 393 renal)	growth (SF-268 CNS)	growth (SF-295 CNS)	growth (SF-539 CNS)	growth (UACC-257 melanoma)	growth (M14 melanoma)	growth (HCT-15 colon)	growth (COLO 205 colon)	growth (DU-145 prostate)	growth (K-562 leukemia)
Cn1cc(-c2csc(-c3cn(C)c4ncccc34)n2)c2cc(Br)cnc21	82%	101%	104	100%	95.4%	98.7%	87%	93.8%	107%	61.9%	81.2%	105%	82.1%	109%	96.2%	80.7%	81.1%			
COc1ccc(CCN2CCCN3C2=Nc2ccccc2S3(=O)=O)cc1	28.8%	61.7%	59.6	52.5%	13.4%	17.3%	31.7%		68.8%	49.1%	-0.424% (active)	63.1%	14%	-28.2% (active)	75.7%	31.1%	25.4%	1.13% (active)	23%	15.6%
CCCC[N+](CCCC)=c1ccc2nc3c(C)cc(N(CC)CC)cc3sc-2c1	-36.2% (active)	18.4%	27.6	-23.4% (active)	2.83% (active)	-17.1% (active)	16.7%		-78.6% (active)	-29.4% (active)	-25.8% (active)	10.4%	-24.4% (active)	-62.5% (active)	-41% (active)	7.11% (active)	-33.5% (active)	-41.1% (active)	13.7%	-49.1% (active)
CCCCCCCCCCCCNc1ncnc2[nH]ncc12	51.1%	72.9%	99.3	93.4%	79.2%	76.1%	71.1%		84.7%	68.6%	96.4%	84%	54.8%	77%	50.2%	74.2%	84.9%	95.4%	85.9%	48.7%
O=[N+]([O-])c1ccc2c(c1)S(=O)c1cc([N+](=O)[O-])ccc1N2	103%	91.9%	117	67.3%	96.4%	97%		108%	113%	96.3%	104%	104%	106%	98.3%	96.6%	91.7%	99%	108%	116%	115%
CCC(c1ccccc1)c1noc(CCN(CC)CC)n1 (centres undefined)	99.5%	90.7%	109	97.4%	103%	-8.89% (active)		108%	93.8%	106%	33.3%	103%	108%	101%			108%	114%	100%	65.1%
COc1ccc(/C=N/NC(=O)c2ccc(S(C)(=O)=O)cc2)cc1OC	102%	93.5%	92.1	97.2%	109%	84.4%		99.5%	107%	106%	104%	102%	100%	105%		99.4%		107%	99.8%	80.9%
Cn1cc(-c2nc(-c3c[nH]c4ncccc34)cs2)c2cccnc21	63.1%	70%	64.3	68.2%	46.6%	46.5%	69.6%	60.6%	84.8%	47.6%	54.6%	91.5%	71.1%	69.1%	105%		43.6%			
O=C1c2nsnc2C(=O)c2c(F)c(F)c(F)c(F)c21	-22.5% (active)	-38.2% (active)	26.9	-86% (active)	-51.8% (active)	-67.2% (active)	-27.9% (active)	-97.1% (active)	-45.9% (active)	-68.2% (active)	-96.4% (active)	-15.6% (active)	-37% (active)	-74.1% (active)	-97.3% (active)	-90.8% (active)	-59.1% (active)			
Clc1ccc2c(Nc3ccc4oc(NCCN5CCCC5)nc4c3)ccnc2c1	88.7%	101%	90.1	109%	96.4%	98.5%	92.9%		105%	37.3%	81.8%	72.5%	106%	47.6%	108%	50.7%	49.3%	84.4%	71.1%	20.8%
COc1ccc2c(c1)nc(N)c1c3cc(OC)c(OC)cc3cn21	56.1%	78.2%	84.6	76.9%	20.5%	-8.03% (active)	43.8%	43.1%	71.3%	83.8%	46.3%	55.1%	31%	78.6%	94.8%	31.6%	30.4%			
O=NC1CC=CCC1c1ccccc1 (centres undefined)	106%	105%	118	98.7%	112%	109%		106%	114%	101%	116%	104%	122%	98.5%	105%		104%	117%	124%	105%
CO[C@H]1/C=C/O[C@@]2(C)Oc3c(C)c(O)c4c(O)c(c(/C=N/N5C(C)CN(Cc6ccccc6)CC5C)c(O)c4c3C2=O)NC(=O)/C(C)=C\C=C\[C@H](C)[C@H](O)[C@@H](C)[C@@H](O)[C@@H](C)[C@H](OC(C)=O)[C@@H]1C (some centres undefined)	14.7%	68.1%	121	89.1%	54.9%	-12.5% (active)		68.7%	108%	102%		92.6%	41.1%	85.8%	117%	89.9%	57.5%	80.1%	81.6%	203%
O=C(CCc1nnc2sc(Cc3ccccc3Cl)nn12)c1nc2ccccc2[nH]1	90.4%	89.3%	85.2	92.1%	99.5%	96.6%	100%	85.8%	112%	76.5%	90.9%	84.9%	103%	107%	102%	99.2%	92.3%			
CN1CCN(Cc2ccc(NC(=O)c3[nH]ncc3Nc3ccnc4ccnn34)cc2)CC1	62.3%	65.7%	79.6	93.5%	63.7%	55.7%	81.3%		58.9%	99.9%	51.5%	63.7%	88.7%	40.9%	77.9%	57.1%	98%	39.5%	47.4%	34.9%
CN(CC(=O)N(Cc1ccc(C2CCCCC2)cc1)c1ccc(C(=O)O)cc1)S(=O)(=O)c1c(F)c(F)c(F)c(F)c1F	-19.9% (active)	97.4%	86.4	60.6%	96%	44.7%	100%		62%	-28.7% (active)	-87.3% (active)	67.5%	108%	99.2%	31.6%	19.9%	-46.1% (active)	12.9%	-18% (active)	1.31% (active)
COc1ccc(-n2nc3c(c2-c2ccc(OC)c(OC)c2)-c2oncc2CC3)cc1	93.3%	106%	97.7	94.1%	90.3%	18.1%	82.5%	78%	100%	80%	83.8%	84%	84%	114%	110%	93.6%	55.9%			
